# According to PubChem BioAssay (NCATS):
# Several values for one entry are separate records, joined by “and”; a condition that tells them apart may be missing. Equal entries are not always repeated. Results filed as inconclusive are left out. Unmarked numbers belong to inactive results. Activity calls are given as the source filed them. The call rests on the fitted dose curve; in most records, active means well fitted inhibition curve with a large enough effect; inconclusive means small, poorly fitted or top-dose-only effect; inactive means flat fitted curve, though single readings scatter.
# Columns and labels:
# CRL-7250 = normal cell line; assay: Cytotoxic Profiling of Annotated Libraries Using Quantitative High-Throughput Screening (AID 1296008); settings: Five cell lines viability, CellTiter-Glo ATP luminescence, 48-72 h; max response: stronger effect = lower value; further: potency means the concentration at half of the fitted maximal effect; on max response: on the % scale 0 is the no-effect control and ±100 the full control effect
# Procedure, shortened: (§1)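 Compounds were pin-transferred onto cells and incubated 48 or 72 hr at 37 degree Celsius, 95% humidity. CellTiter-Glo was added, plates sat 10 min at room temperature, then ATP-coupled luminescence was imaged as the viability read-out.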
# HEK293 = assay: as above; settings: Five cell lines viability, CellTiter-Glo ATP luminescence, 48-72 h; max response: stronger effect = lower value
# Procedure, shortened: as §1
# KB-3-1 = assay: as above; settings: Five cell lines viability, CellTiter-Glo ATP luminescence, 48-72 h; max response: stronger effect = lower value
# Procedure, shortened: as §1
# NIH3T3 = assay: as above; settings: Five cell lines viability, CellTiter-Glo ATP luminescence, 48-72 h; max response: stronger effect = lower value
# Procedure, shortened: as §1
# HaCat [1] = assay: as above; settings: Five cell lines viability, CellTiter-Glo ATP luminescence, 48-72 h; max response: stronger effect = lower value
# Procedure, shortened: as §1
# JCK = assay: qHTS profiling for inhibitors of Plasmodium falciparum proliferation (AID 504749);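 further: 0% = DMSO vehicle and full inhibition = artemisinin control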; settings: P. falciparum in erythrocytes, SYBR Green DNA, 72 h; series mostly up to 28.7 µM
# Procedure, shortened: (§2)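 P. falciparum-infected erythrocytes (0.3% parasitemia, 2.5% hematocrit final) were exposed to compounds for 72 h at 37 C in 5% CO2, then lysed with SYBR Green buffer overnight at room temperature; parasite DNA fluorescence was normalized to artemisinin and DMSO controls.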
# N140 = assay: as above; settings: P. falciparum in erythrocytes, SYBR Green DNA, 72 h; series mostly up to 28.7 µM
# Procedure, shortened: as §2
# P93_24 = assay: as above; settings: P. falciparum in erythrocytes, SYBR Green DNA, 72 h; series mostly up to 28.7 µM
# Procedure, shortened: as §2
# P94_40 = assay: as above; settings: P. falciparum in erythrocytes, SYBR Green DNA, 72 h; series mostly up to 28.7 µM
# Procedure, shortened: as §2
# PAD = assay: as above; settings: P. falciparum in erythrocytes, SYBR Green DNA, 72 h; series mostly up to 28.7 µM
# Procedure, shortened: as §2
# PC15 = assay: as above; settings: P. falciparum in erythrocytes, SYBR Green DNA, 72 h; series mostly up to 28.7 µM
# Procedure, shortened: as §2
# PC26 = assay: as above; settings: P. falciparum in erythrocytes, SYBR Green DNA, 72 h; series mostly up to 28.7 µM
# Procedure, shortened: as §2
# PC49 = assay: as above; settings: P. falciparum in erythrocytes, SYBR Green DNA, 72 h; series mostly up to 28.7 µM
# Procedure, shortened: as §2
# SC27B = assay: as above; settings: P. falciparum in erythrocytes, SYBR Green DNA, 72 h; series mostly up to 28.7 µM
# Procedure, shortened: as §2
# TAB109 = assay: as above; settings: P. falciparum in erythrocytes, SYBR Green DNA, 72 h; series mostly up to 28.7 µM
# Procedure, shortened: as §2
# TAB113 = assay: as above; settings: P. falciparum in erythrocytes, SYBR Green DNA, 72 h; series mostly up to 28.7 µM
# Procedure, shortened: as §2
# TAB165 = assay: as above; settings: P. falciparum in erythrocytes, SYBR Green DNA, 72 h; series mostly up to 28.7 µM
# Procedure, shortened: as §2
# W2 = assay: as above; settings: P. falciparum in erythrocytes, SYBR Green DNA, 72 h; series mostly up to 28.7 µM
# Procedure, shortened: as §2
# HEK293T = assay: qHTS assay to identify novel small-molecules to repurpose for Merkel cell carcinoma treatment (AID 1296009); settings: MCC and control cell lines, CellTiter-Glo viability, 72 h; at 44.8 µM (top of the series) unless noted
# Procedure, shortened: (§3)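 Cells exposed to NPC (8-point) and MIPE (11-point) compound dilutions for 72 hr at 37 degree celsius; viability read by CellTiter-Glo luminescence, normalized to no-cell and DMSO in-plate controls.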
# HACAT [2] = assay: as above; settings: MCC and control cell lines, CellTiter-Glo viability, 72 h; at 44.8 µM (top of the series) unless noted
# Procedure, shortened: as §3
# Further: nearly all actives have a fitted effect of over 60% in size.
smiles,measurement,setting,value
CN(C(Cc1ccc(OS(=O)(=O)c2cccc3cnccc23)cc1)C(=O)N1CCN(c2ccccc2)CC1)S(=O)(=O)c1cccc2cnccc12 (stereo not given),max response,CRL-7250,0.636%
same,Potency,HEK293,5.26 µM (active)
same,max response,KB-3-1,-3.12%
same,max response,NIH3T3,-12.5%
Cc1cccc(Nc2nc(N[C@@H]3CCCC[C@H]3N)ncc2C(N)=O)c1,outcome,CRL-7250,inactive
same,max response,HaCat [1],-5.8%
COc1cc2nccc(Oc3ccc(NC(=O)Nc4cc(C)on4)c(Cl)c3)c2cc1OC,Potency,CRL-7250,14.8 µM (active)
same,Potency,HEK293,13.2 µM (active)
same,Potency,KB-3-1,18.7 µM (active)
same,Potency,NIH3T3,9.35 µM (active) and 3.66 µM (active)
O=C1C(CCC(O)c2ccc(F)cc2)C(c2ccc(O)cc2)N1c1ccc(F)cc1 (stereo not given),outcome,JCK,inactive
same,Potency,N140,inactive
same,Potency,P93_24,inactive
same,Potency,P94_40,inactive
same,Potency,PAD,inactive
same,outcome,PC15,inactive
same,Potency,PC26,inactive
same,outcome,PC49,inactive
same,Potency,SC27B,inactive
same,Potency,TAB109,inactive
same,Potency,TAB113,inactive
same,Potency,TAB165,inactive
same,Potency,W2,inactive
same,max response,CRL-7250,-5.06%
same,outcome,HEK293,inactive
same,max response,HaCat [1],3.02%
same,max response,KB-3-1,-2.23%
same,max response,NIH3T3,1.16%
same,outcome,HEK293T,inactive
COc1ccc(-c2nc3ccc(C4=NNC(=O)CC4C)cc3[nH]2)cc1 (stereo not given),outcome,CRL-7250,inactive
same,Potency,HEK293,18.8 µM (active) and 23.1 µM (active)
same,max response,KB-3-1,-4.82%
Fc1ccc(CNc2ncnc3ccc(F)cc23)cc1,Potency,CRL-7250,4.69 µM (active) and 4.61 µM (active)
same,Potency,HEK293,6.51 µM (active)
same,max response,HaCat [1],-29%
same,max response,NIH3T3,-22.4%
O=C(c1ccc(C=Cc2n[nH]c3ccccc23)cc1)N1CCNCC1,max response,CRL-7250,-12.3%
same,max response,HEK293,-9.22%
same,Potency,KB-3-1,9.35 µM (active)
same,Potency,NIH3T3,2.35 µM (active)
O=C(c1ccc(F)c(F)c1Nc1ccc(I)cc1F)N1CC(O)([C@H]2CCCCN2)C1,Potency,CRL-7250,2.96 µM (active)
same,Potency,HEK293,26.4 µM (active)
same,Potency,HaCat [1],7.43 µM (active)
same,Potency,NIH3T3,8.33 µM (active)
Cc1cc(OCCCS(C)(=O)=O)cc(C)c1-c1cccc(COc2ccc3c(c2)OC[C@H]3CC(=O)O)c1,max response,CRL-7250,-33.3%
same,Potency,HEK293,20.9 µM (active)
same,max response,HaCat [1],-16.3%
same,max response,NIH3T3,-18.7%
Cc1ccc2c(=O)c3cccc(CC(=O)O)c3oc2c1C,max response,CRL-7250,-6.92%
same,outcome,HEK293,inactive
same,max response,HaCat [1],-14.4%
same,outcome,KB-3-1,inactive
same,outcome,NIH3T3,inactive
same,outcome,HEK293T,inactive
CCNC(=O)Nc1ccc(Oc2ncnc(N)c2C=NOC)cc1Cl,outcome,CRL-7250,inactive
same,max response,HEK293,-3.24%
same,outcome,HaCat [1],inactive
same,max response,NIH3T3,4.69%
same,outcome,HACAT [2],inactive
COC(=O)Nc1ccc(-c2nc(N3CCOCC3)c3cnn(C4CCN(C(=O)OC)CC4)c3n2)cc1,Potency,CRL-7250,0.332 µM (active)
same,Potency,HEK293,1.66 µM (active)
same,Potency,KB-3-1,1.48 µM (active)
same,Potency,NIH3T3,4.18 µM (active)
CCNC(=O)[C@H]1O[C@@H](n2cnc3c(N)nc(NCCc4ccc(CCC(=O)O)cc4)nc32)[C@H](O)[C@H]1O,max response,CRL-7250,4.93%
same,outcome,HEK293,inactive
same,max response,HaCat [1],-10.6%
same,max response,KB-3-1,-0.875%
same,outcome,NIH3T3,inactive
same,outcome,HEK293T,inactive
O=C1CCCC(=O)C1C(=O)c1ccc(C(F)(F)F)cc1[N+](=O)[O-],max response,CRL-7250,-12.8%
same,max response,HEK293,0.204%
same,max response,KB-3-1,8.25%
same,max response,NIH3T3,-10%
CC(C)n1c(C=C[C@H](O)C[C@H](O)CC(=O)O)c(-c2ccc(F)cc2)c2ccccc21,Potency,CRL-7250,2.64 µM (active)
same,Potency,HEK293,14.8 µM (active)
same,Potency,KB-3-1,11.8 µM (active)
same,Potency,NIH3T3,16.6 µM (active)
CCC(=C(c1ccc(O)cc1)c1ccc(OCCNC)cc1)c1ccccc1,max response,CRL-7250,-6.43%
same,max response,HaCat [1],-11.9%
CN1CC(=O)NC1=NC(=O)Nc1cccc(Cl)c1,max response,CRL-7250,-9.31%
same,max response,HEK293,-3.54%
same,max response,KB-3-1,5.76%
same,max response,NIH3T3,-5.12%
CCCCCCCCCCCCCC(=O)N[C@H](CO)[C@H](O)c1ccc([N+](=O)[O-])cc1,Potency,CRL-7250,9.35 µM (active)
same,Potency,HEK293,5.26 µM (active)
same,max response,KB-3-1,5.57%
Cc1ccc(C(=O)N(CCCN)[C@@H](c2nc3cc(Cl)ccc3c(=O)n2Cc2ccccc2)C(C)C)cc1,max response,CRL-7250,-35.4%
same,max response,HEK293,-91.6%
same,Potency,KB-3-1,0.0008 µM (active)
same,max response,NIH3T3,-42.8%
CCC(=O)N1CCN(c2ccc(-n3c(=O)ccc4cnc5ccc(-c6cnc7ccccc7c6)cc5c43)cc2C(F)(F)F)CC1,Potency,CRL-7250,0.0841 µM (active)
same,Potency,HEK293,14.8 nM (active) and 53.1 nM (active)
same,Potency,HaCat [1],1.05 µM (active) and 668 nM (active)
same,Potency,NIH3T3,33.2 nM (active) and 237 nM (active)
Cc1cc(CS(=O)(=O)c2ccccc2)cc(OCc2ccc(CN3CCC[C@H]3CO)cc2)c1,Potency,CRL-7250,1.32 µM (active)
same,Potency,HaCat [1],1.48 µM (active)
same,Potency,KB-3-1,3.72 µM (active)
same,Potency,NIH3T3,2.96 µM (active)
O=c1[nH]nc(OCCCc2ccc(Cl)cc2)c(NCc2cccnc2)c1Br,Potency,CRL-7250,6.51 µM (active)
same,Potency,HaCat [1],20.9 µM (active)
same,max response,KB-3-1,3.09%
same,max response,NIH3T3,1.68% and -21.7%
COc1ccc2c(c1)CC[C@H]1[C@@H]2CC[C@]2(C)[C@@H](NCCCCCCN3C(=O)C=CC3=O)CC[C@H]12,max response,CRL-7250,-3.42%
same,max response,HaCat [1],1.55%
same,max response,KB-3-1,-4.66%
same,max response,NIH3T3,-1.24%
COc1ccc(C=CC(=O)Nc2ccccc2C(=O)O)cc1OC,max response,CRL-7250,-5.04%
same,max response,HaCat [1],-7.89%
same,max response,KB-3-1,7.16%
same,max response,NIH3T3,0.371%
